Assay outcomes (PubChem BioAssay)
Only some compounds are listed: those with a hit (about 0.71% of all), similar ones and a draw of the others.
TAG inh = reduces triacylglycerol accumulation in H9c2 cells. Nile Red lipid (TAG) fluorescence; cells loaded with 200 µM oleic acid. AID 651582. inhibition, % at 12.5 µM. 0.66% of 230,000 active;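 active = pattern-corrected inhibition of lipid staining of at least 50% with the nuclear-stain viability signal not falling by more than 50%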;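 note: 0% = DMSO wells and 100% = triacsin C control wells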
MIN6 prolif = induces beta-cell replication in MIN6 cells; AID 2380; 0.29% of 330,000 active; MIN6 cells proliferation, ATPlite luminescence, 48 h; cells starved in 0.2% serum; 100% = growth in 10% serum; proliferation, % at 10 µM;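 active = compounds whose signal lies at least 3.5 SD above the mean of all wells on their plate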;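 note: 0% = DMSO-treated cells in low-serum medium and 100% = 10% serum control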
hiPSC survival = hiPSC single-cell survival enhancement; survival enhancement, % at 20 µM; ATPlite luminescence; 100% = ROCK inhibitor wells, 0% = DMSO; 0.044% of 360,000 active; in the data active = survival enhancement above about 18%;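 note: cells exposed to compounds for 16 hours before the ATP read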
TAG conf = confirmation of triacylglycerol accumulation inhibitors | AID 651629 | H9c2 lipid accumulation, Nile Red fluorescence; cells loaded with 200 µM oleic acid | shares compounds with TAG inh | inhibition, % at 12.5 µM | 71% of 990 active;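 active = mean inhibition across replicates of 40% or more; inactive = mean inhibition below 40%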;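 note: plate controls were DMSO only wells for no effect and Triacsin C treated wells for full effect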
* = called active by the depositor.

For CC(C)=CCC/C(C)=C/CNC(=O)C[C@H]1C[C@H](C(=O)N2CCCCC2)[C@@]2(CCc3ccccc3)c3[nH]c4cc(-c5ccco5)ccc4c3CCN2C1=O the results were TAG inh 69*, hiPSC survival -1 and TAG conf 92*.
`COC(=O)c1cc2nc(-c3ccc(C)cc3)cc(C(F)(F)F)n2n1` gave MIN6 prolif -4 and hiPSC survival 2.
For CCN(C)C1CN(Cc2cn(Cc3cccc(C(F)(F)F)c3)nn2)S(=O)(=O)C1 (stereo unspecified) the results were hiPSC survival 1.
Screening O=C(NCCC1=CCCCC1)C1CCN(S(=O)(=O)N2CCCC2)CC1 returned TAG inh -7, MIN6 prolif -3 and hiPSC survival 0.
For NC(=O)N/N=C/c1c(Sc2nnnn2-c2ccccc2)nc2ccccn2c1=O the results were TAG inh 52*, MIN6 prolif -6, hiPSC survival 4 and TAG conf 64*.
For CC12CCC(=O)C=C1CCC1C2C(=O)CC2(C)C1CCC2(O)C(=O)CO (stereo unspecified) the results were TAG inh 7, MIN6 prolif 5 and hiPSC survival 1.
For O=C(NCC(c1ccc(F)cc1)N1CCOCC1)c1ccc([N+](=O)[O-])o1 (stereo unspecified) the results were TAG inh 51*, MIN6 prolif -1, hiPSC survival -2 and TAG conf 76*.
O=[N+]([O-])c1ccc(Nc2nc(N3CCOCC3)nc(N3CCOCC3)n2)cc1 was read as TAG inh 53*, MIN6 prolif 0, hiPSC survival 0 and TAG conf 61*.
For COc1cc(-c2noc(C)c2C#Cc2ccc(N)cc2)cc(OC)c1OC the results were TAG inh 57*, MIN6 prolif -9, hiPSC survival 3 and TAG conf 47*.
For Cc1cccc(NC(=O)c2ccc([N+](=O)[O-])o2)c1C the results were TAG inh 71*, MIN6 prolif 0, hiPSC survival 0 and TAG conf 62*.
CCCC(=O)N1CCC1(C)C(=O)Nc1cccc(F)c1 (stereo unspecified) was read as TAG inh 9 and hiPSC survival 5.
Screening COc1cc(-c2coc3c(C(=O)NCc4ccc(C(F)(F)F)cc4)cccc23)ccc1O returned TAG inh 54*, hiPSC survival -1 and TAG conf 27.
For Cc1cccc(NC(=O)C(=O)NCC2CCCN2S(=O)(=O)c2cccs2)c1 (stereo unspecified) the results were TAG inh -23 and hiPSC survival -1.
`COc1cc(-c2cc3nc(NCCOc4ccccc4)ccn3n2)cc(OC)c1OC` gave TAG inh 54*, hiPSC survival 0 and TAG conf 49*.
`CC(C)(C)S(=O)N1Cc2cc(C(=O)N[C@@H]3CCN(Cc4ccccc4)C3)nc(-c3cccc(-c4cc5ccccc5o4)c3)c2[C@@H]1CCO` (stereo partly specified) gave hiPSC survival -1.
`COC(=O)[C@@]1(Cc2ccccc2)[C@H]2C(=O)N(Cc3ccccc3)C(=O)[C@H]2[C@H]2CN=C(SCc3ccc(Cl)cc3)N21` gave TAG inh 51*, hiPSC survival 0 and TAG conf 71*.
`CC1(C(=O)NS(=O)(=O)c2cccc(OC(F)F)c2)CCN1C(=O)C1CCCCC1` (stereo unspecified) gave TAG inh 11 and hiPSC survival -1.
CCOC(=O)c1c(-c2cccs2)csc1NC(=O)C(C)(C)C was read as MIN6 prolif -2 and hiPSC survival 3.
For CCC(C)(C)c1ccc(Oc2cccc(C(=O)O)c2)cc1 the results were MIN6 prolif 0 and hiPSC survival -1.
Screening CC(C)CN(C(=O)C1=COCCO1)c1c(N)n(Cc2ccccc2)c(=O)[nH]c1=O returned TAG inh 1 and hiPSC survival -3.
Nn1c(SCC(=O)NC2CCCC2)nnc1C(F)(F)F was read as TAG inh -5 and hiPSC survival -1.
`CC(=O)Nc1ccccc1NC(=O)c1cccc2ccccc12` gave TAG inh 0, MIN6 prolif 0 and hiPSC survival 4.
CC(=O)Nc1ccc2c(c1)Cc1cc(N3C(=O)C=CC3=O)ccc1-2 was read as TAG inh 19 and hiPSC survival 4.
`Cc1cc(C)c2nc(-c3ccncc3)cc(C(=O)N3CCN(Cc4ccccc4Cl)CC3)c2c1` gave TAG inh 62*, MIN6 prolif -7, hiPSC survival 0 and TAG conf 59*.
For CCC(C)[C@H](NC(=O)NCc1ccc(S(N)(=O)=O)cc1)C(=O)OC (stereo partly specified) the results were MIN6 prolif 1 and hiPSC survival -1.
Screening COc1cc2c(cc1[N+](=O)[O-])-c1ccc([N+](=O)[O-])cc1C2=NNC(N)=S returned TAG inh 52*, hiPSC survival 2 and TAG conf 42*.
CCOC1=C2[C@H](c3cccc(Cl)c3)N(S(=O)(=O)c3ccc(C)cc3)C[C@H]2n2c(=O)n(-c3ccccc3)c(=O)n2C1 was read as hiPSC survival -1.
For OC[C@H]1O[C@@H](c2nc3ccc(-c4nc(-c5ccc(Br)cc5)no4)cc3[nH]2)C[C@@H]1O the results were TAG inh -8 and hiPSC survival -3.
For CCc1nc2ccc(C(=O)NCCCN3CCCC3=O)cn2c1N(CC)Cc1cccc(Br)c1 the results were TAG inh 11 and hiPSC survival -2.
`OC(c1ccc(F)cc1)c1nc(-c2cnc3ccccc3c2)cs1` (stereo unspecified) gave TAG inh -9 and hiPSC survival 2.
For Cc1cc(NC(=O)CSc2nc(-c3ccco3)cc(C(F)(F)F)n2)no1 the results were TAG inh 66*, MIN6 prolif -2, hiPSC survival -2 and TAG conf 58*.
For Cc1cc(NC(=O)c2sccc2C)n(-c2nc3ccccc3[nH]2)n1 the results were TAG inh 64*, MIN6 prolif -6, hiPSC survival -1 and TAG conf 59*.
CCCS(=O)(=O)NC(=O)C1(C)CCN(C(=O)c2cccc(C(F)(F)F)c2)C1 (stereo unspecified) was read as TAG inh -1 and hiPSC survival 1.
For COc1ccc(OCC(O)Cn2c(=N)n(Cc3ccccc3)c3ccccc32)cc1 (stereo unspecified) the results were TAG inh -6, MIN6 prolif -6 and hiPSC survival -1.
O=CNc1c(Cl)cc2c(c1Cl)Cc1cc([N+](=O)[O-])ccc1-2 was read as TAG inh 17 and hiPSC survival 4.
COc1ccc(C2=CCCCCC2)cc1OC was read as TAG inh 2 and hiPSC survival 0.
`CC(C)OP(=O)(c1ccc(N(C)C)cc1)C(O)c1ccncc1` (stereo unspecified) gave MIN6 prolif 0 and hiPSC survival -2.
COc1ccc(-c2cc(C(=O)NCc3cccc(C(F)(F)F)c3)[nH]n2)c(C)c1 was read as TAG inh 7 and hiPSC survival 1.
Screening CC1(C(=O)NS(=O)(=O)C2CC2)CCCN(C(=O)c2c(F)cccc2F)C1 (stereo unspecified) returned TAG inh 1 and hiPSC survival 0.
